The whole screen tested about 1,100 compounds, of which about 65 (6%) were called active. The rule behind the calls is not given here. A selection follows. Entries with a potency or affinity are not part of this list.
molecular target: Calpain-2 catalytic subunit (Sus scrofa) (UniProt P43367); experiment: m-calpain protease blockers, concentration series – biochemical, fluorogenic peptide substrate, dose response (AID 1420); conditions: purified calpain II, 30 min; series mostly up to 50 µM
Sequence (P43367 whole entry, looked up): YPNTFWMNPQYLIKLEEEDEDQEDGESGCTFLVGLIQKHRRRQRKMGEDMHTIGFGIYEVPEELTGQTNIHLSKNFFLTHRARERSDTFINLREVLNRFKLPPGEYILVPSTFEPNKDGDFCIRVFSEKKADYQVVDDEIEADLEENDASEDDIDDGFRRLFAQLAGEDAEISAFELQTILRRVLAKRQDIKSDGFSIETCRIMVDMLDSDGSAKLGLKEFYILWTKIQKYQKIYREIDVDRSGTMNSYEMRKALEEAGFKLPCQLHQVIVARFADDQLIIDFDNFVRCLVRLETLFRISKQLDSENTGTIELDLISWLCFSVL

outcome, inactive:
O=C(NNC(=O)c1cc(OCC(F)(F)F)ccc1OCC(F)(F)F)c1cccc(C(F)(F)F)c1
CN(C)c1cccc(C(=O)OCC(=O)Nc2ccccc2Cl)c1
CCOC(=O)C(C)Oc1ccc(OCc2ccccc2)cc1 (stereo not drawn)
